{"source": "the supplement of paper PMC7156485", "note": "Where “and” joins values, the source holds several entries; their conditions need not be identical. Equal values may be shown once. ± gives the standard deviation of the averaged measurements.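 Note: TDF denotes transformed human dermal fibroblasts of mesenchymal origin.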", "data": [{"test_system": "HCC1569", "assay": "cell number relative to DMSO (% of DMSO); higher = more cells (less growth inhibition / toxicity)", "conditions": "concentration: 10 µM; 24 h", "outline": "(§1)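 H1.0 nuclear intensity or cell number is stated as percent of the plate control, based on the median of replicates, and HCC1569 values were smoothed for positional effects. These came from HCC1569 and TDF cells treated with compounds at 10 µM for 24 h at 37 °C in triplicate, then fixed in 3.7% formaldehyde and stained with a rabbit anti-H1.0 antibody, an AlexaFluor 647 secondary and DAPI.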", "values": [{"smiles": "CS(=O)(=O)c1ccc(-c2cc(Br)sc2-c2ccc(F)cc2)cc1", "cell number": 99.9}, {"smiles": "NC(=O)C1=CN(C2OC(COP(=O)([O-])OP(=O)([O-])OCC3OC(n4cnc5c(N)ncnc54)C(OP(=O)([O-])[O-])C3O)C(O)C2O)C=CC1.[Na+].[Na+].[Na+].[Na+]", "note": "(configuration not stated) [NADPH tetrasodium]", "cell number": 103}, {"smiles": "C[N+](C)(C)CCOC(=O)CCC(=O)OCC[N+](C)(C)C", "note": "[Succinylcholine]", "cell number": 100}, {"smiles": "CCN(CC)CCCCNc1ncc2cc(-c3c(Cl)cccc3Cl)c(NC(=O)NC(C)(C)C)nc2n1", "cell number": 63.1}, {"smiles": "O=C(NOCC(O)CO)c1ccc(F)c(F)c1Nc1ccc(I)cc1F", "note": "(configuration not stated)", "cell number": 105}, {"smiles": "O=[N+]([O-])c1cccc2c(Br)[nH]nc12", "note": "[3-Bromo-7-nitroindazole]", "cell number": 116}, {"smiles": "c1cc(-c2cnn3cc(-c4ccc(OCCN5CCCCC5)cc4)cnc23)ccn1", "note": "[AMPK Inhibitor,                  Compound C]", "cell number": 102}]}, {"test_system": "TDF", "assay": "cell number relative to DMSO (% of DMSO); higher = more cells (less growth inhibition / toxicity)", "conditions": "concentration: 10 µM; 24 h", "outline": "as §1", "values": [{"smiles": "CC1OC(Oc2c(-c3ccc(O)c(O)c3)oc3cc(O)cc(O)c3c2=O)C(O)C(O)C1O", "note": "(configuration not stated) [Quercitrin]", "cell number": 106}, {"smiles": "CCOC(=O)C1OC1C(=O)NC(CC(C)C)C(=O)NCCC(C)C", "note": "(configuration not stated)", "cell number": 93.4}, {"smiles": "CC(C)C(CO)Nc1nc(Nc2cccc(Cl)c2)c2ncn(C(C)C)c2n1", "note": "(configuration not stated)", "cell number": 60.6}, {"smiles": "CC1CC2C(C(O)CC3(C)C2CCC3(O)C(=O)CO)C2(C)C=CC(=O)C=C12", "note": "(configuration not stated) [Methylprednisolone]", "cell number": 102}, {"smiles": "CC(C)c1cccc(O)c(=O)c1", "note": "[Hinokitiol]", "cell number": 83}, {"smiles": "CC(C)C(CO)Nc1nc(Nc2cccc(Cl)c2)c2ncn(C(C)C)c2n1", "note": "(configuration not stated) [Purvalanol A]", "cell number": "61.8 ± 9.4"}, {"smiles": "COC(C)(C)CCCC(C)CC=CC(C)=CC(=O)O", "note": "(configuration not stated) [Methoprene acid]", "cell number": 91.9}, {"smiles": "Nc1ccc(N2C(=O)c3ccccc3C2=O)c(Cl)c1", "note": "[N-(4-Amino-2-chlorophenyl)phthalimide]", "cell number": 107}, {"smiles": "CC(C)[N+]1(C)C2CCC1CC(OC(=O)C(CO)c1ccccc1)C2.[Br-]", "note": "(configuration not stated) [Ipratropium.Br]", "cell number": 98}, {"smiles": "O=C1Nc2cc(Br)ccc2C1=C1N=c2ccccc2=C1NO", "note": "[GSK-3 Inhibitor IX]", "cell number": 70.1}, {"smiles": "C=C1C(=CC=C2CCCC3(C)C2CCC3C(C)C=CC(O)C2CC2)CC(O)CC1O", "note": "(configuration not stated) [Calcipotriene]", "cell number": 109}, {"smiles": "COc1cc(C2Oc3cc(C4Oc5cc(O)cc(O)c5C(=O)C4O)ccc3OC2CO)ccc1O", "note": "(configuration not stated) [Silybine]", "cell number": 103}, {"smiles": "CN(C)CCC=C1c2ccccc2COc2ccc(CC(=O)O)cc21", "note": "[Olopatadine]", "cell number": 106}, {"smiles": "Cc1cc(Cc2cc(C)cc(C(C)(C)C)c2O)c(O)c(C(C)(C)C)c1", "cell number": "90.7 and 98.5"}, {"smiles": "O=S(=O)(O)C1CCNCC1", "note": "[Piperidine-4-sulphonic acid]", "cell number": 101}, {"smiles": "CC1CCc2c(N3CCC(O)CC3)c(F)cc3c(=O)c(C(=O)O)cn1c23", "note": "(configuration not stated) [Nadifloxacin]", "cell number": 89.2}, {"smiles": "O=c1c(-c2ccc(F)cc2)c(-c2ccncc2)[nH]n1-c1ccc(Cl)cc1", "note": "[p38 MAP Kinase Inhibitor]", "cell number": 111}, {"smiles": "CCC1(c2ccccc2)NC(=O)N(C)C1=O", "note": "(configuration not stated) [Mephenytoin]", "cell number": 109}, {"smiles": "C[N+](C)(CCCCCC[N+](C)(C)CCCN1C(=O)c2cccc3cccc(c23)C1=O)CCCN1C(=O)c2cccc3cccc(c23)C1=O.[Br-].[Br-]", "cell number": 101}, {"smiles": "COc1cc(O)c(C(=O)C=Cc2ccccc2)c(OC)c1", "note": "[Flavokawain B]", "cell number": 81.6}, {"smiles": "CC(C(=O)O)c1ccc(CC2CCCC2=O)cc1", "note": "(configuration not stated) [loxoprofen]", "cell number": 95.9}, {"smiles": "CCCCCC=CCC=CCC=CCC=CCCCC(=O)OC(CO)COC(=O)CCCCCCCCCCCCCCCCC", "note": "(configuration not stated) [1-Stearoyl-2-arachidonoyl-glycerol]", "cell number": 104}, {"smiles": "Cl.O=C(c1ccc(OCCN2CCCCC2)cc1)c1c(-c2ccc(O)cc2)sc2cc(O)ccc12", "note": "[Raloxifene hydrochloride]", "cell number": 100}, {"smiles": "COC(=O)C1C2CC3c4[nH]c5cc(OC)ccc5c4CCN3CC2CC(OC(=O)c2cc(OC)c(OC)c(OC)c2)C1OC", "note": "(single isomer, unassigned; (-)) [(-)-Isoreserpine]", "cell number": 107}, {"smiles": "O=C(O)CCCC=CCC1C(O)CC(F)C1C=CC(O)C1Cc2ccccc2C1", "note": "(configuration not stated)", "cell number": 103}, {"smiles": "CC(C)=CCCC(C)=CCCC(C)=CCCC(C)=CCCC(C)=CCCC(C)=CCCC(C)=CCCC(C)=CCCC(C)=CCO", "note": "[Solanesol]", "cell number": 97.8}, {"smiles": "CCC(C(=O)C(C)C(O)C(C)CCc1ccc(C)c(O)c1C(=O)[O-])C1OC(CC)(C2CCC(O)(CC)C(C)O2)CC1C.[Na+]", "note": "(configuration not stated) [Lasalocid A]", "cell number": 88.5}, {"smiles": "CC1(COc2ccc(CC3SC(=O)NC3=O)cc2)CCCCC1", "note": "(configuration not stated) [Ciglitizone]", "cell number": 105}, {"smiles": "CS(=O)(=O)CCNCc1nc(-c2ccc3ncnc(Nc4ccc(OCc5cccc(F)c5)c(Cl)c4)c3c2)cs1.Cl.Cl", "cell number": 99.7}, {"smiles": "Cl.c1ccc2nc(C3=NCCN3)ccc2c1", "note": "[BU224 hydrochloride]", "cell number": 110}, {"smiles": "Cn1cc(C=C2C(=O)Nc3ccc(S(N)(=O)=O)cc32)c2ccccc21", "note": "[Syk Inhibitor]", "cell number": 95.3}, {"smiles": "CC(=O)O.NC(=NCCCC(N)C(=O)O)NO", "note": "[NG-Hydroxy-L-arginine acetate]", "cell number": 107}, {"smiles": "CCOC(=O)Nc1ccc(NCc2ccc(F)cc2)nc1N.O=C(O)C=CC(=O)O", "note": "[Flupirtine maleate]", "cell number": 99.2}, {"smiles": "CS(=O)(=O)c1ccc(-c2cc(Br)sc2-c2ccc(F)cc2)cc1", "cell number": 100}, {"smiles": "NC(=O)C1=CN(C2OC(COP(=O)([O-])OP(=O)([O-])OCC3OC(n4cnc5c(N)ncnc54)C(OP(=O)([O-])[O-])C3O)C(O)C2O)C=CC1.[Na+].[Na+].[Na+].[Na+]", "note": "(configuration not stated) [NADPH tetrasodium]", "cell number": 102}, {"smiles": "C[N+](C)(C)CCOC(=O)CCC(=O)OCC[N+](C)(C)C", "note": "[Succinylcholine]", "cell number": 101}, {"smiles": "CCN(CC)CCCCNc1ncc2cc(-c3c(Cl)cccc3Cl)c(NC(=O)NC(C)(C)C)nc2n1", "cell number": 84.5}, {"smiles": "O=C(NOCC(O)CO)c1ccc(F)c(F)c1Nc1ccc(I)cc1F", "note": "(configuration not stated)", "cell number": 104}, {"smiles": "O=[N+]([O-])c1cccc2c(Br)[nH]nc12", "note": "[3-Bromo-7-nitroindazole]", "cell number": 113}, {"smiles": "c1cc(-c2cnn3cc(-c4ccc(OCCN5CCCCC5)cc4)cnc23)ccn1", "note": "[AMPK Inhibitor,                  Compound C]", "cell number": 102}]}]}
